This is one part of a sample in which hits are shown more often than they occur.
TbPYK inhibitor – T. brucei pyruvate kinase inhibition; actives 0.12% (n = 410,000); Potency, µM (series often up to 76.8 µM), usual class: inhibitors; TbPYK enzyme, Kinase-Glo Plus ATP luminescence, 45 min; AID 624173; Q57TT1; note: nearly all actives have a fitted effect of over 50% in size
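Assay buffer: 50 mM TEA pH 7.2, 100 mM KCl, 10 mM MgCl2, 0.05% BSA, 0.01% Tween-20. Pyruvate kinase from T. brucei plus substrate met compound, then ADP (130 uM final). Luminescence was read post 45 min RT.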
LmPK inh – inhibitors of Leishmania mexicana pyruvate kinase. Q27686. purified LmPK, Kinase-Glo ATP luminescence, 1 h. Potency, µM (series often up to 57.5 µM), actives largely listed as inhibitors. actives 0.37% (n = 290,000). AID 1721
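Screened at intermediate enzyme activity to detect both inhibitors and activators: LmPK at 0.1 nM, with a 0.5 nM enzyme column as activation reference. PEP 0.5 mM, ADP 0.1 mM; ATP detected by luminescence after 1 h.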
Sm TGR block – blocks Schistosoma mansoni thioredoxin glutathione reductase | Q962Y6 | purified TGR, DTNB reduction, TNB absorbance 405 nm | Potency, µM (top dose mostly 114 µM), usual class: inhibitors | actives 3% (n = 360,000); note: nearly all actives have a fitted effect of over 60% in size
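Kinetic colorimetric format: TGR-catalysed, NADPH-driven DTNB reduction monitored via TNB absorbance. Enzyme dispensed at 20 nM; compound exposure 15 min at room temperature before reaction start.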
Cycloheximide cs – affects cycloheximide protein synthesis inhibition readout, counter-screen; max response, %; AID 2314; actives 12% (n = 300,000); cell reporter, cycloheximide protein synthesis inhibition counterscreen; in the data active = max response mostly above about 13%, no sharp cut-off; inactive = mostly below about 14%; note: read at 38.3 µM for the half of the compounds with a filed dose
Shiga inhibitor – Shiga toxin inhibition; actives 9.2% (n = 290,000); inhibition, % at 38.7 µM; Vero cells, Shiga toxin protein synthesis inhibition reporter; AID 2315; in the data active = inhibition mostly above about 28%, no sharp cut-off; inactive = mostly below about 43%
FBPA Giardia inh – blocks Giardia fructose-bisphosphate aldolase activity. A8B2U2. purified Giardia FBPA. Potency, µM (titrated, usually from 59.6 µM), hits mostly inhibitors. actives 0.71% (n = 290,000). AID 2451; note: nearly all actives have a fitted effect of over 55% in size
Target sequence (A8B2U2 whole entry, looked up): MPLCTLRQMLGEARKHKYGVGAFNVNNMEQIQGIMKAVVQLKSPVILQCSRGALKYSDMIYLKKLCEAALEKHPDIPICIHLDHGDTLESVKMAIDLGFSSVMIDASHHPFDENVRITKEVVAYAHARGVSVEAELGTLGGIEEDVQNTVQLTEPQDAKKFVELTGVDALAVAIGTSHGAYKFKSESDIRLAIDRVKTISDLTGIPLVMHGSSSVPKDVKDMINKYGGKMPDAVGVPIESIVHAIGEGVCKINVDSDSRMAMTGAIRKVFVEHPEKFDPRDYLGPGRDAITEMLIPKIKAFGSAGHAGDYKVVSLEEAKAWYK
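Giardia FBPA (40 nM reagent) was preincubated 10 min at RT with compound (up to 57.5 uM final), then substrate plus GAPDH/TPI/NAD/arsenate coupling system with diaphorase/resazurin was added; resorufin fluorescence (525/598 nm) was read after 20 min.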
Hits are given with their value; [ ] = remark or other dose. Unless noted, calls come from the whole dose curve; as a rule, active = well fitted curve in the direction sought with a large enough effect; inconclusive = small, poorly fitted or top-dose-only effect, or another doubt; inactive = no such curve, though single readings can be large; an effect the other way counts as inactive or inconclusive.

For Cc1ccc2c(c1)c1c(n2C)-c2[nH]ncc2CC1 the results were TbPYK inhibitor inactive, LmPK inh inactive, Sm TGR block inactive, Cycloheximide cs 15, Shiga inhibitor 78 and FBPA Giardia inh inactive.
Screening Cc1nn(C)c(C)c1/C=N/NC(=O)c1csc2ccccc12 returned TbPYK inhibitor inactive, LmPK inh inactive, Sm TGR block inactive, Cycloheximide cs 18, Shiga inhibitor inactive and FBPA Giardia inh inactive.
For O=C(CSCc1ccccc1Br)Nc1ccccc1 the results were TbPYK inhibitor inactive, LmPK inh inactive, Sm TGR block inactive, Cycloheximide cs 27, Shiga inhibitor inactive and FBPA Giardia inh inactive.
Cc1ccc(O)c(-c2cc(C(=O)NCc3ccc4c(c3)OCO4)[nH]n2)c1 was read as TbPYK inhibitor inactive, LmPK inh inactive, Sm TGR block inactive, Cycloheximide cs inactive, Shiga inhibitor inactive and FBPA Giardia inh inactive.
For COc1cc(/C=N/Nc2nc3ccccc3[nH]2)ccc1O the results were TbPYK inhibitor inactive, LmPK inh inactive, Sm TGR block inactive, Cycloheximide cs 37, Shiga inhibitor 33 and FBPA Giardia inh inactive.
O=C(Nc1ccc(Nc2ccccc2)cc1)c1ccco1 was read as TbPYK inhibitor inactive, LmPK inh inactive, Sm TGR block inactive, Cycloheximide cs 49, Shiga inhibitor 139 and FBPA Giardia inh inactive.
Cc1ccc(C)c(N2CCN(C(=O)C3CCN(S(=O)(=O)c4cn(C)cn4)CC3)CC2)c1 was read as TbPYK inhibitor inactive and Sm TGR block inactive.
`COc1ccc(NC(=O)c2cc(-c3cccs3)on2)cc1` gave TbPYK inhibitor inactive, LmPK inh inactive, Sm TGR block inactive, Cycloheximide cs 29.0, Shiga inhibitor 72.7 and FBPA Giardia inh inactive.
For Cc1ccccc1CC1(CO)CCCN(C(=O)CCN2CCCO2)C1 (stereo not given) the results were TbPYK inhibitor inactive, LmPK inh inactive, Sm TGR block inactive, Cycloheximide cs 17.0, Shiga inhibitor 35.6 and FBPA Giardia inh inactive.
`COc1ccc(Cc2nnc(NC(=O)C3CCCO3)s2)cc1OC` (stereo not given) gave TbPYK inhibitor inactive, LmPK inh inactive, Sm TGR block inactive, Cycloheximide cs inactive, Shiga inhibitor inactive and FBPA Giardia inh inactive.
Screening CCCOc1ccc2ccccc2c1/C=C1\SC(=O)NC1=O returned TbPYK inhibitor inactive, LmPK inh inactive, Sm TGR block inactive, Cycloheximide cs inactive and FBPA Giardia inh inconclusive.
`CCc1ccc(C(=O)Nn2c(C)nc3ccccc3c2=O)cc1` gave TbPYK inhibitor inactive, LmPK inh inactive, Sm TGR block inactive, Cycloheximide cs inactive, Shiga inhibitor inactive and FBPA Giardia inh inactive.
For CC(C)OCCCN1C(=O)c2[nH]nc(-c3ccccc3O)c2C1c1ccc(OCc2ccccc2)cc1 (stereo not given) the results were TbPYK inhibitor inactive and Sm TGR block inactive.
For O=C(Nc1ccccc1)c1cccc(C(F)(F)F)c1 the results were TbPYK inhibitor inactive, LmPK inh inactive, Sm TGR block inactive, Cycloheximide cs 11, Shiga inhibitor 33 and FBPA Giardia inh inactive.
For CC(=O)c1cccc(NC(=S)Nc2cccc3ccccc23)c1 the results were TbPYK inhibitor inactive, LmPK inh inactive, Sm TGR block inconclusive, Cycloheximide cs 44, Shiga inhibitor 83 and FBPA Giardia inh inactive.
For CN(C)CC/C=C1\c2ccccc2COc2ccc(CC(=O)O)cc21 the results were TbPYK inhibitor inactive.
CC(=O)NC1=NN(C(C)=O)C(c2ccc(C(C)C)cc2)S1 (stereo not given) was read as TbPYK inhibitor inactive, LmPK inh inactive, Sm TGR block inactive, Cycloheximide cs 16, Shiga inhibitor inactive and FBPA Giardia inh inactive.
For O=C(COC(=O)CCC(=O)c1ccc(Cl)cc1)NCc1ccco1 the results were TbPYK inhibitor inactive, LmPK inh inactive, Sm TGR block 18µM, Cycloheximide cs inactive, Shiga inhibitor inactive and FBPA Giardia inh inactive.
Screening CC(C)(C)CC(=O)Nc1nnc(-c2cccs2)s1 returned TbPYK inhibitor inactive, LmPK inh inactive, Sm TGR block inactive, Cycloheximide cs 43, Shiga inhibitor 67 and FBPA Giardia inh inactive.
C=CCN=C1S/C(=C\c2ccc(N(C)C)cc2)C(=O)N1CC=C was read as TbPYK inhibitor inactive, LmPK inh inactive, Sm TGR block inactive, Cycloheximide cs 45.3, Shiga inhibitor 59.1 and FBPA Giardia inh inactive.
Cc1ccc(N2CC(NC(=O)C3CCCCC3)CC2=O)cc1C (stereo not given) was read as TbPYK inhibitor inactive and Sm TGR block inactive.
`O=C(CCC(=O)N1CCN(c2ccc(F)cc2)CC1)N1CCN(c2ccc(F)cc2)CC1` gave TbPYK inhibitor inactive, LmPK inh inactive, Sm TGR block inactive, Cycloheximide cs inactive, Shiga inhibitor inactive and FBPA Giardia inh inactive.
Screening O=C(NC1CC1)c1ccc(-n2cccc2)cc1 returned TbPYK inhibitor inactive, LmPK inh inactive, Sm TGR block inactive, Cycloheximide cs 62, Shiga inhibitor inactive and FBPA Giardia inh inactive.
`Fc1ccc2nc(Nc3nc4cc5c(cc4s3)OCO5)sc2c1` gave TbPYK inhibitor inactive, LmPK inh inactive, Sm TGR block inactive, Cycloheximide cs 59, Shiga inhibitor 80 and FBPA Giardia inh inactive.
O=C(C1CCCN(C2CC(=O)N(c3ccc(Cl)cc3)C2=O)C1)N1CCCC1 (stereo not given) was read as TbPYK inhibitor inactive, LmPK inh inactive, Sm TGR block 40µM, Cycloheximide cs inactive and Shiga inhibitor inactive.
For COc1ccc(C(=O)NNC(=O)c2ccc(C(C)(C)C)cc2)cc1 the results were TbPYK inhibitor inactive, LmPK inh inactive, Sm TGR block inactive, Cycloheximide cs inactive, Shiga inhibitor inactive and FBPA Giardia inh inactive.
O=C(NCc1ccco1)[C@@H]1CSC2c3ccccc3C(=O)N21 (stereo not given in full) was read as TbPYK inhibitor inactive, LmPK inh inactive, Sm TGR block 32µM, Cycloheximide cs inactive, Shiga inhibitor inactive and FBPA Giardia inh inactive.
`CCCCCOc1ccc(NC(=O)C(=O)NCCCn2ccnc2)cc1` gave TbPYK inhibitor inactive, LmPK inh inactive, Sm TGR block inactive, Cycloheximide cs inactive, Shiga inhibitor inactive and FBPA Giardia inh inactive.
`Cc1ccccc1CS(=O)(=O)c1ccc(C(=O)N2CCC(C)CC2)cc1[N+](=O)[O-]` gave TbPYK inhibitor inactive, LmPK inh inactive, Sm TGR block 89.1µM, Cycloheximide cs inactive, Shiga inhibitor inactive and FBPA Giardia inh inactive.
`CCNc1nc(SCC(=O)OC)nc(N(C)C)n1` gave TbPYK inhibitor inactive, LmPK inh inactive, Sm TGR block inactive, Cycloheximide cs inactive, Shiga inhibitor inactive and FBPA Giardia inh inactive.
Screening CCCC/C=C1\CCc2c([nH]c3ccccc23)C1=O returned TbPYK inhibitor inactive, LmPK inh inactive, Sm TGR block inactive, Cycloheximide cs 32.2, Shiga inhibitor 57.0 and FBPA Giardia inh inactive.

From PubChem
